Assay outcomes as filed in PubChem.
TGFb SMAD3 inh: TGF-b pathway inhibition; Potency, µM (highest dose often 46.1 µM), usual class: inhibitors; HepG2 CAGA-GFP TGF-b/SMAD3 reporter, GFP fluorescence, 18 h; TGF-beta stimulated, 500 pg/mL final; 1.2% of 410,000 active; AID 588855; also: nearly all actives have a fitted effect of over 65% in size
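Cell-based qHTS in HEPG2 carrying a CAGA-GFP Smad reporter; compounds added before 500 pg/mL final TGF-beta, 18 h incubation at 37 degrees C, GFP fluorescence quantified per cell by imaging cytometry.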
HepG2 tox: counter-screen for TGF-b inhibitors: cytotoxicity in HepG2 cells; HepG2 CAGA-GFP viability, ATP luminescence, 18 h; Potency, µM (highest dose often 46.1 µM), hits mostly cytotoxic; 0.76% of 410,000 active; AID 588856
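HepG2 CAGA-GFP cells (1000/well, DMEM with 1% FBS) received compound, then TGF-beta at 500 pg/mL final, and were incubated 18 hours at 37 degrees C. Viability was read by CellTiter-Glo luminescence. Media-only wells were set as complete cell-killing and DMSO as no toxicity.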
DT40 TDP1 no CPT: qHTS for Inhibitors of human tyrosyl-DNA phosphodiesterase 1 (TDP1): qHTS in cells in absence of CPT; DT40 Tdp1-/- hTDP1 cells, no CPT, ATP luminescence, 48 h; 15% of 420,000 active; Potency, µM (highest dose often 46.2 µM), most hits filed as inhibitors; also: nearly all actives have a fitted effect of over 55% in size
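Stably hTDP1-transfected Tdp1-null chicken DT40 cells were treated with library compounds minus camptothecin and grown for at least 48 hr at 37 °C, after which cellular ATP was quantified by luminescence.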
TDP1 block: blocks human tyrosyl-DNA phosphodiesterase 1; Q9NUW8; recombinant TDP1, AlphaScreen DNA substrate cleavage; Potency, µM (series often up to 130 µM), usual class: inhibitors; 0.28% of 350,000 active; AID 485290; also: nearly all actives have a fitted effect of over 40% in size
Target sequence (Q9NUW8 whole entry, looked up): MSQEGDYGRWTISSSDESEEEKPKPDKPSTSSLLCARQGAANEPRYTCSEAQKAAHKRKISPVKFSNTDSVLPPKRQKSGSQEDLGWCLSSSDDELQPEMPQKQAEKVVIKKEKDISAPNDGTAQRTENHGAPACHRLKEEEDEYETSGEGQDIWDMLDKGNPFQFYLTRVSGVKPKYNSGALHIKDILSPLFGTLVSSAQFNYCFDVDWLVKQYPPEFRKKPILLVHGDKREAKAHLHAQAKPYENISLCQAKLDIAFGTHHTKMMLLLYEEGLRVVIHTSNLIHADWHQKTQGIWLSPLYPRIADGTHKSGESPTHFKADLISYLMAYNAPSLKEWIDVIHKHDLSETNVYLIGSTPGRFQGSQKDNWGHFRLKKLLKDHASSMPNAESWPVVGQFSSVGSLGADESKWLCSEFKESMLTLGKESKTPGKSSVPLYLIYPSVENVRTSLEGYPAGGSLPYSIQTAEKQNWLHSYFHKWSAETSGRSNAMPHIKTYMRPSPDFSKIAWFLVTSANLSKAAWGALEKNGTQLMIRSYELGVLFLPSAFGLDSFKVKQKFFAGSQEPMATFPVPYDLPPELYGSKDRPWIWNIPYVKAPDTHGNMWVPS
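E. coli-derived human Tdp1, 1 nM final. Cpd preinc 15 min RT; substrate 15 nM final, 5 min RT; AS bead mix 10 ug/ml final, 10 min RT. Signal loss = tyrosine-FITC cleavage. No-enzyme wells = max signal.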
DT40 TDP1 CPT: DT40-hTDP1 cell growth loss with CPT. Potency, µM (doses to about 46.2 µM), most hits filed as inhibitors. chicken DT40 Tdp1-/-;hTDP1 cells + 20 nM CPT, ATP luminescence, 48 h. 12% of 420,000 active. AID 686979; also: nearly all actives have a fitted effect of over 55% in size
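Cell growth measured by CellTiter-Glo luminescence after a minimum 48 h, 37 C compound exposure with 20 nM CPT in Tdp1-knockout DT40 cells stably expressing hTDP1, seeded 400/well; qHTS titration format.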
IL-1B inflam inh: inflammasome signaling inhibition, IL-1 beta readout; 4.7% of 360,000 active; activity change, % at 57.5 µM; THP-1 LPS/ATP IL-1B secretion, AlphaLISA, 16 h; active compounds read low; in the data active = activity change below about -50%; inconclusive = mostly about -30% to -49%
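Secreted IL-1B measured by AlphaLISA bead assay after 16 h compound exposure of THP-1 cells; compounds (final up to 57.5 uM) added 1 h before LPS (250 ng/mL) and ATP (1.25 mM) stimulation; lower signal means less secretion.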
Hits are given with their value; [ ] = remark or other dose. Compounds with a hit are over-represented: about 18% of the library has one in this group of screens. Unless noted, calls follow the shape of the dose curve; as a rule, active = well fitted curve in the direction sought with a large enough effect; inconclusive = small, poorly fitted or top-dose-only effect, or another doubt; inactive = no such curve, though single readings can be large; an effect the other way counts as inactive or inconclusive.

`CCCCc1c(-c2cccc(Br)c2)ncn1CCc1ccccc1OC` gave DT40 TDP1 no CPT 5.8µM, DT40 TDP1 CPT 5.8µM and IL-1B inflam inh -72.0.
For COc1ccc(-c2nc(N)n(C(=O)c3ccccc3Cl)n2)cc1 the results were TGFb SMAD3 inh inactive, HepG2 tox inactive, DT40 TDP1 no CPT inconclusive, TDP1 block inactive, DT40 TDP1 CPT inconclusive and IL-1B inflam inh inactive.
CCN(CC(=O)NCc1cccs1)C(=O)c1cccc(S(=O)(=O)N(CC)c2ccccc2)c1 was read as TGFb SMAD3 inh inconclusive, HepG2 tox inactive, DT40 TDP1 no CPT 23.1µM, DT40 TDP1 CPT inconclusive and IL-1B inflam inh inactive.
`CC(=O)Nc1cccc(-c2ccnc3c2CC(C(=O)Nc2ccc(F)c(Cl)c2)O3)c1` (configuration not stated) gave TGFb SMAD3 inh inconclusive, HepG2 tox inactive, DT40 TDP1 no CPT 18µM, DT40 TDP1 CPT 18µM and IL-1B inflam inh inactive.
`CC(C)N(Cc1ccccc1)C(=O)c1nc(-c2ccc(Cl)cc2)n2c1CCCCC2` gave TGFb SMAD3 inh inconclusive, HepG2 tox inactive, DT40 TDP1 no CPT 18µM, TDP1 block inactive and DT40 TDP1 CPT 9.2µM.
Screening COCCNc1nc(Oc2cccc3ccccc23)c2sccc2n1 returned TGFb SMAD3 inh inactive, HepG2 tox inactive, DT40 TDP1 no CPT 16.4µM, DT40 TDP1 CPT 11.6µM and IL-1B inflam inh inactive.
COCCN(C(=O)COC(=O)Cc1coc2cc3c(cc12)CCC3)c1c(N)n(Cc2ccccc2)c(=O)[nH]c1=O was read as TGFb SMAD3 inh inactive, HepG2 tox inactive, DT40 TDP1 no CPT inconclusive, TDP1 block 13µM, DT40 TDP1 CPT inconclusive and IL-1B inflam inh inactive.
Screening Cc1c(C(=O)NCC2CCCO2)cccc1[N+](=O)[O-] (configuration not stated) returned TGFb SMAD3 inh inactive, HepG2 tox inactive, DT40 TDP1 no CPT inactive, TDP1 block inactive, DT40 TDP1 CPT inactive and IL-1B inflam inh inactive.
`COc1ccc2[nH]cc(CCNC(=O)Cc3ccc(Cl)cc3)c2c1` gave TGFb SMAD3 inh inactive, HepG2 tox inactive, DT40 TDP1 no CPT inactive, DT40 TDP1 CPT inactive and IL-1B inflam inh inactive.
`O=C(COc1ccc(Br)cc1)NNC(=O)Cc1ccc(S(=O)(=O)N2CCOCC2)s1` gave TGFb SMAD3 inh inactive, HepG2 tox inactive, DT40 TDP1 no CPT inactive, DT40 TDP1 CPT inactive and IL-1B inflam inh inactive.
COc1ccc(Cl)cc1NC(=O)CSc1nc(=O)[nH]c2c1CCC2 was read as TGFb SMAD3 inh inactive, HepG2 tox inactive, DT40 TDP1 no CPT inconclusive, TDP1 block inactive and DT40 TDP1 CPT inactive.
C[C@H](CO)N1C[C@H](C)[C@H](CN(C)S(=O)(=O)c2cccc(C#N)c2)OCc2cnnn2CCCC1=O was read as TGFb SMAD3 inh inactive, HepG2 tox inactive, DT40 TDP1 no CPT inactive, DT40 TDP1 CPT inactive and IL-1B inflam inh inactive.
Cc1nc2sccn2c(=O)c1S(=O)(=O)Nc1ccc(N2CCOCC2)c(Cl)c1 was read as TGFb SMAD3 inh inconclusive, HepG2 tox inactive, DT40 TDP1 no CPT 29µM, TDP1 block inactive, DT40 TDP1 CPT 18µM and IL-1B inflam inh inactive.
Screening O=C(c1ccccn1)N1CCCC(N2CCN(c3ccccc3)CC2)C1 (configuration not stated) returned TGFb SMAD3 inh inactive, HepG2 tox inactive, DT40 TDP1 no CPT inactive, TDP1 block inactive, DT40 TDP1 CPT inactive and IL-1B inflam inh inactive.
Screening Cc1ccnc(NC(=O)c2cc(-c3ccc(Cl)s3)nc3ccccc23)c1 returned TGFb SMAD3 inh inactive, HepG2 tox inactive, DT40 TDP1 no CPT 18µM, TDP1 block inactive, DT40 TDP1 CPT 10µM and IL-1B inflam inh inactive.
COc1cccc(/C=C2\SC(=S)N(CCC(=O)N3CCCCC3CCO)C2=O)c1 (configuration not stated) was read as TGFb SMAD3 inh inconclusive, HepG2 tox inactive, DT40 TDP1 no CPT 18.4µM, TDP1 block inactive, DT40 TDP1 CPT 13µM and IL-1B inflam inh inconclusive.
OCCCCNCc1cc(Br)ccc1OCc1ccccc1F was read as TGFb SMAD3 inh inactive, HepG2 tox inactive, DT40 TDP1 no CPT inconclusive, DT40 TDP1 CPT inconclusive and IL-1B inflam inh -70.3.
COc1ccc(CCn2c(C(C)C)nc3c(c(=O)c4ccccc4n3C)c2=O)cc1 was read as TGFb SMAD3 inh inactive, HepG2 tox inactive, DT40 TDP1 no CPT 11.6µM, TDP1 block inactive, DT40 TDP1 CPT 16.4µM and IL-1B inflam inh inactive.
For O=C(CNC(=O)c1ccccn1)N=Nc1c(O)[nH]c2ccccc12 the results were TGFb SMAD3 inh inconclusive, HepG2 tox inactive, DT40 TDP1 no CPT 15µM, TDP1 block inactive[0.0935 µM], DT40 TDP1 CPT inconclusive and IL-1B inflam inh inactive.
`O=[N+]([O-])c1cc2ncccc2c2ncccc12` gave TGFb SMAD3 inh inactive, HepG2 tox inactive, DT40 TDP1 no CPT 4.6µM, DT40 TDP1 CPT 6.5µM and IL-1B inflam inh inconclusive.
For CCCN1CCN(CCCNC(=O)C2CCCN(c3nc4ccc(OCC)cc4s3)C2)CC1 (configuration not stated) the results were TGFb SMAD3 inh inactive, HepG2 tox inactive, DT40 TDP1 no CPT inactive, TDP1 block inactive, DT40 TDP1 CPT inactive and IL-1B inflam inh inactive.
`CC1CN(C(=O)COC(=O)c2ccc(N)c([N+](=O)[O-])c2)CC(C)O1` (configuration not stated) gave TGFb SMAD3 inh inactive, HepG2 tox inactive, DT40 TDP1 no CPT inactive, TDP1 block inactive, DT40 TDP1 CPT inactive and IL-1B inflam inh inactive.
Screening COCCNC(=O)C1CCCN(S(=O)(=O)c2ccc3c(ccn3C)c2)C1 (configuration not stated) returned TGFb SMAD3 inh inactive, HepG2 tox inactive, DT40 TDP1 no CPT inactive, TDP1 block inactive and DT40 TDP1 CPT inactive.
Screening CC[C@H](C)[C@H](NC(=O)[C@H](CC(C)C)NC(=O)[C@@H](N)CO)C(=O)NCC(=O)N[C@@H](CCCCN)C(=O)N[C@H](C(=O)O)C(C)C returned TDP1 block inactive.
O=C(NC(=S)NNC(=O)c1ccccc1O)c1cccs1 was read as TGFb SMAD3 inh inactive, HepG2 tox inactive, DT40 TDP1 no CPT 26µM, DT40 TDP1 CPT 23µM and IL-1B inflam inh inactive.
Screening O=C(c1[nH]c2ccccc2c1Sc1ccc(Cl)cc1)N1CCCCC1 returned TGFb SMAD3 inh inconclusive, HepG2 tox inactive, DT40 TDP1 no CPT inconclusive, TDP1 block inactive and DT40 TDP1 CPT inconclusive.
Screening O=C(c1ccccc1Cl)N1CCN(CCc2ccccn2)CC1 returned TGFb SMAD3 inh inactive, HepG2 tox inactive, DT40 TDP1 no CPT inactive, TDP1 block inactive and DT40 TDP1 CPT inactive.
